Compound activity as filed in PubChem.
Rab9 prom act – activates the Rab9 promoter. Potency, µM (doses to about 9.22 µM), for the others: top-dose activation, negative = inhibition, most hits filed as activators. Huh7 Rab9 promoter-luciferase reporter, luminescence, 24 h. 320,000 compounds, 2.8% hits; also: % of control where 0% means no effect; nearly all actives have a fitted effect of over 60% in size
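Rab9 promoter-driven luciferase in stably transfected Huh7 cells; 1500 cells/well rested 2 h, exposed to compound in DMSO for 24 h at 37 °C, 5% CO2. Luminescence read 10 min after adding luciferase reagent at ambient temperature.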
FLuc modulator – firefly luciferase modulation, counter-screen for miR-21 project; P08659; purified FLuc, Km substrates, luminescence inhibition; Potency, µM (titrated, usually from 57.5 µM), without a hit: at the top dose activity change, negative = inhibition, most hits filed as inhibitors; 360,000 compounds, 6.9% hits; AID 588342;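 also: plate controls were vehicle for no effect and reference inhibitor for full effect; nearly all actives have a fitted effect of over 55% in size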
Target sequence (P08659 whole entry, looked up): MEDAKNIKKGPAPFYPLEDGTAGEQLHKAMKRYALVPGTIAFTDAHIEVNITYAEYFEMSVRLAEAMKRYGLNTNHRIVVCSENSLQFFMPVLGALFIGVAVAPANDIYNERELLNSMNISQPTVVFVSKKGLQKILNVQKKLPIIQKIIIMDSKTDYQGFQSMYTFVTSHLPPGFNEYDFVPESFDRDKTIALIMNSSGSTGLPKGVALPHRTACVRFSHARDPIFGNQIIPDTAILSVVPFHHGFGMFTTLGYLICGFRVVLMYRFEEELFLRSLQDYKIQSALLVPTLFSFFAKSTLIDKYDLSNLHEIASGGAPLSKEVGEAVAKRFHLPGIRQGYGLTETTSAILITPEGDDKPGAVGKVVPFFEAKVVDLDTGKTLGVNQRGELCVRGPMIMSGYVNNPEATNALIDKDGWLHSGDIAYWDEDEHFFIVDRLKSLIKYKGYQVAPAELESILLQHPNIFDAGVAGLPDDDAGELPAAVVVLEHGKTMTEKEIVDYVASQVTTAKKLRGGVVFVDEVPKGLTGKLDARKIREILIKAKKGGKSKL
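Purified P. pyralis luciferase, 10 nM final, with Km-level 10 uM D-luciferin and 10 uM ATP in 50 mM Tris acetate pH 7.5, 10 mM Mg acetate, 0.01% Tween-20, 0.05% BSA; 6-point qHTS titration about 60 µM downward; luminescence read.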
NPC1 promoter act – activators of NPC1 promoter. Huh7 NPC1 promoter luciferase reporter, 24 h. Potency, µM (series often up to 9.22 µM), without a hit: top-dose activation, actives largely listed as activators. 320,000 compounds, 2.4% hits; also: % of control where 0% means no effect; nearly all actives have a fitted effect of over 60% in size
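Luminescence read-out of NPC1 promoter-driven luciferase in stably transfected Huh7 cells; compounds delivered in DMSO and left 24 h at 37C, 5% CO2, qHTS titration format.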
SMN2 splice up – enhancers of SMN2 splice variant expression | AID 1458 | HEK293 SMN2-luciferase splicing reporter, luminescence, 30-36 h | 210,000 compounds, 2.8% hits | Potency, µM (doses to about 46.1 µM), inactives show at the highest dose activity change, positive = activation, most hits filed as activators; also: % of control where 0% means no effect; nearly all actives have a fitted effect of over 55% in size
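HEK293 cells carry an SMN2 minigene-luciferase reporter in which exon 7 inclusion puts luciferase in frame. Cells were seeded at 2000 cells/well, attached for 10-12 hours, then exposed to compounds for 30-36 hours at 37C before ONE-Glo luminescence.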
ELG1 genotoxic – inducers of genotoxicity in HEK293T ELG1-luciferase cells; Potency, µM (top dose mostly 46 µM), for inactives: top-dose activity change, positive = activation, actives largely listed as activators; HEK293T ELG1-luciferase reporter, luminescence, 16 h; 330,000 compounds, 1.3% hits; also: % of control where 0% means no effect; nearly all actives have a fitted effect of over 60% in size
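HEK293T cells expressing luciferase-tagged ELG1 were treated with compound or DMSO for 16 hr at 37°C. Luciferase activity was then read after 30 min with ONE-Glo at room temperature; rising signal flags genetic stress.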
ELG1 DNA repair – blocks ELG1-dependent DNA repair in HEK293T cells; HEK293T ELG1-luciferase reporter, luminescence, 16 h; DNA damage induced by 5-fluorouridine; Potency, µM (highest dose often 46.1 µM), without a hit: at the highest dose activity change, negative = inhibition, most hits filed as inhibitors; 330,000 compounds, 2.3% hits; also: % is scaled to controls: 0 for no effect and ±100 for the full control effect; nearly all actives have a fitted effect of over 55% in size
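Overnight (16 hr) co-exposure of 2,000 cells/well to 5-fluorouridine and compound at 37 °C preceded detection. Luciferase was quantified via ONE-Glo luminescence; loss of signal denotes inhibition.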
An asterisk follows results filed as active; u = inconclusive; x = no result shown; [ ] = another dose, or the depositor's remark. Compounds with a hit are over-represented: about 9.2% of the library has one in this group of screens. Calls follow the shape of the dose curve; as a rule, active = well fitted curve in the direction sought with a large enough effect; inconclusive = small, poorly fitted or top-dose-only effect, or another doubt; inactive = no such curve, though single readings can be large; an effect the other way counts as inactive or inconclusive. Potency is read from the fitted curve at half-maximal effect.

SMILES	Rab9 prom act	FLuc modulator	NPC1 promoter act	SMN2 splice up	ELG1 genotoxic	ELG1 DNA repair
CN1CCN(c2nc3ccccc3nc2C(C#N)S(=O)(=O)c2ccccc2)CC1 (stereo unspecified)	-2%	1%	-1%	x	-15%	8.2µM*
CCOc1c(Br)cc(/C=N\NC(=O)c2ccccc2)cc1OC	-3%	5.4µM*	-2%	7%	-8%	u
O=C(NCc1ccc2c(c1)OCO2)c1cc(-c2ccncc2)nc2ccccc12	1%	u	0%	x	-6%	u
C/C(=N/Nc1nc(C)c(C)s1)c1cccc([N+](=O)[O-])c1	u	12µM*	u	x	u	-8%
O=C(Nc1ccc(N2CCCCC2)c(Cl)c1)c1cccnc1	2.8µM*	12µM*	2.8µM*	13µM*	u	u
COc1ccc(CNC(=O)COC(=O)c2ccc(S(=O)(=O)N3CCOCC3)cc2)cc1	x	x	x	x	4%	22%
Cc1cc(C)c(C(=O)Nc2ccccc2)c(CC(C)(C)C(=O)O)c1	0%	0%	5%	x	1%	-9%
Cc1ccc(-c2noc(C3CCN(S(=O)(=O)c4ccc5c(c4)OCCO5)CC3)n2)o1	-2%	3%	-4%	-53%	-8%	23µM*
COc1ccc(C(=O)Nc2cc(C(C)=O)c(/C=C/N(C)C)oc2=O)cc1	4%	u	-3%	-5%	0%	-7%
COc1ccc2cc(-c3ccccc3F)ncc2c1	u	0.95µM*	1.4µM*	x	u	u
Nc1nc(-c2ccccc2)c(-c2ccccc2)c(-c2nc(N)nc(-c3ccccc3)c2-c2ccccc2)n1	x	x	x	21%[9.22 µM]	x	x
CCN(CC)c1ccc(Nc2cc3n(c(=O)n2)CCc2cc(OC)c(OC)cc2-3)cc1	17%	24µM*	1%	x	0%	5.2µM*
CC1(C)OC2C(CO)OC(n3cnc4c(=S)nc[nH]c43)C2O1 (stereo unspecified)	3%	1%	-4%	x	-1%	u
NC(=O)c1cccc(-c2noc(-c3ccccc3F)n2)c1	0.79µM*	2.7µM*	0.89µM*	x	u	u
CCOc1ccccc1C(=O)N[C@H](C(=O)OCc1csc(CC(=O)Nc2ccc(C)cc2)n1)C(C)C	x	x	x	x	-9%	23µM*
CCCn1c(SCC(=O)Nc2ccc(Cl)cc2F)nc(O)cc1=O	x	x	x	x	1%	0%
CN1CCN(c2ccc(NC(=O)c3sc4ccccc4c3Cl)cc2)CC1	1µM*	1.9µM*	2.5µM*	3%	u	u
Cc1cnc(C(=O)OCC(=O)Nc2ccccc2-c2ccccc2)cn1	4%	1%	0%	x	2%	-20%
COc1cc(C2c3c(-c4c(C)cc(C)cc4O)n[nH]c3C(=O)N2CCCOC(C)C)cc(OC)c1OC (stereo unspecified)	x	0%	x	-9%	x	x
Nc1cc(N)nc(SCC(=O)Nc2ccccc2N2CCOCC2)n1	0%	1%	2%	x	1%	8%
CCOC(=O)c1ccc(NC(=O)Oc2ccccc2)cc1	19%	u	3%	-5%	8%	u
O=c1c2ccccc2cnn1-c1nc2ccccc2[nH]1	u	0.17µM*	0.1µM*	x	-8%	u
C=C(C)CNCCN	x	x	x	2%[9.22 µM]	x	x
Cc1ccccc1Nc1nc(-c2sc(NC(=O)c3ccccc3)nc2C)cs1	-4%	8.5µM*	1%	2%	0%	u
Cc1ccc(Nc2nc(Cl)c(C=O)s2)cc1Cl	0%	21µM*	-7%	4%	-2%	17%
c1ccc(Oc2ccc(-c3ccnc4nc(N5CCOCC5)nn34)cc2)cc1	-7%	-1%	-4%	-14%	-10%	18µM*
COCCn1cnc2c1c(=O)n(CC(=O)NCC(F)(F)F)c(=O)n2Cc1ccccc1	3%	-1%	0%	x	0%	-1%
COc1ccccc1CN1CC(C(=O)NCCCc2ccc(F)cc2)CCC1=O (stereo unspecified)	0%	-1%	-1%	x	-2%[9.26 µM]	10µM*
